Structures can show the parent of a compound that is named as a salt.
Tests used:
Settings in all cases: 0.5 µM; time after treatment 48 h; PC9 signalome
[1] = test system: PC9; assay: AKT reporter activity score (signed KS statistic vs DMSO) (signed KS statistic (-1 to 1)); higher = stronger activation of the pathway reporter relative to DMSO
[2] = test system: PC9; assay: RAR reporter activity score (signed KS statistic vs DMSO) (signed KS statistic (-1 to 1)); higher = stronger activation of the pathway reporter relative to DMSO
[3] = test system: PC9; assay: PKC reporter activity score (signed KS statistic vs DMSO) (signed KS statistic (-1 to 1)); higher = stronger activation of the pathway reporter relative to DMSO
[4] = test system: PC9; assay: PKA reporter activity score (signed KS statistic vs DMSO) (signed KS statistic (-1 to 1)); higher = stronger activation of the pathway reporter relative to DMSO
[5] = test system: PC9; assay: p38 reporter activity score (signed KS statistic vs DMSO) (signed KS statistic (-1 to 1)); higher = stronger activation of the pathway reporter relative to DMSO
[6] = test system: PC9; assay: HIF reporter activity score (signed KS statistic vs DMSO) (signed KS statistic (-1 to 1)); higher = stronger activation of the pathway reporter relative to DMSO
[7] = test system: PC9; assay: ERK reporter activity score (signed KS statistic vs DMSO) (signed KS statistic (-1 to 1)); higher = stronger activation of the pathway reporter relative to DMSO
[8] = test system: PC9; assay: JNK reporter activity score (signed KS statistic vs DMSO) (signed KS statistic (-1 to 1)); higher = stronger activation of the pathway reporter relative to DMSO
[9] = test system: PC9; assay: WNT reporter activity score (signed KS statistic vs DMSO) (signed KS statistic (-1 to 1)); higher = stronger activation of the pathway reporter relative to DMSO
[10] = test system: PC9; assay: NFkB reporter activity score (signed KS statistic vs DMSO) (signed KS statistic (-1 to 1)); higher = stronger activation of the pathway reporter relative to DMSO
[11] = test system: PC9; assay: YAP/TAZ reporter activity score (signed KS statistic vs DMSO) (signed KS statistic (-1 to 1)); higher = stronger activation of the pathway reporter relative to DMSO

| SMILES | AKT reporter activity score [1] | RAR reporter activity score [2] | PKC reporter activity score [3] | PKA reporter activity score [4] | p38 reporter activity score [5] | HIF reporter activity score [6] | ERK reporter activity score [7] | JNK reporter activity score [8] | WNT reporter activity score [9] | NFkB reporter activity score [10] | YAP/TAZ reporter activity score [11] |
| --- | --- | --- | --- | --- | --- | --- | --- | --- | --- | --- | --- |
| CCN(CC)CCNC(=O)c1c(C)[nH]c(/C=C2\C(=O)Nc3ccc(F)cc32)c1C [Sunitinib Malate (Sutent)] | 0.076 | -0.28 | -0.0463 | 0.13 | 0.139 | -0.147 | 0.0665 | 0.0727 | -0.103 | -0.134 | -0.0629 |
| CO[C@H]1C[C@@H]2CC[C@@H](C)[C@@](O)(O2)C(=O)C(=O)N2CCCC[C@H]2C(=O)O[C@H]([C@H](C)C[C@@H]2CC[C@@H](O)[C@H](OC)C2)CC(=O)[C@H](C)/C=C(\C)[C@@H](O)[C@@H](OC)C(=O)[C@H](C)C[C@H](C)/C=C/C=C/C=C/1C [Rapamycin (Sirolimus)] | 0.0788 | -0.291 | -0.0424 | 0.0838 | -0.0405 | -0.242 | 0.0931 | -0.0966 | 0.0535 | 0.0606 | 0.12 |
| C[C@H](NC(=O)Cc1cc(F)cc(F)c1)C(=O)N[C@@H]1C(=O)N(C)c2ccccc2-c2ccccc21 | -0.303 | 0.0626 | 0.0325 | -0.0914 | 0.0414 | -0.0336 | -0.123 | -0.138 | -0.0477 | -0.12 | -0.114 |
| COc1ccc(-c2ccc3c(N4CCOC[C@@H]4C)nc(N4CCOC[C@@H]4C)nc3n2)cc1CO | -0.0864 | -0.11 | 0.0766 |  | -0.297 | -0.151 | -0.211 | -0.189 | 0.13 | 0.178 | 0.166 |
| CC(C)CC(=O)Nc1n[nH]c2c1CN(C(=O)C1CCN(C)CC1)C2(C)C | -0.35 | 0.417 |  | -0.15 | -0.296 | 0.227 | -0.107 | -0.179 | 0.117 | 0.167 | 0.244 |
| Cc1c(NC(=O)OC[C@@H]2COCCN2)cn2ncnc(Nc3ccc4c(cnn4Cc4cccc(F)c4)c3)c12 | -0.228 | 0.182 | 0.0831 | 0.0553 | -0.0763 | -0.136 | -0.29 | -0.0881 | 0.0831 | 0.0753 | 0.0967 |
| Cc1[nH]nc2ccc(-c3cncc(OC[C@@H](N)Cc4ccccc4)c3)cc12 | -0.173 | -0.385 | -0.0808 | -0.173 | 0.056 | -0.128 | -0.166 | 0.272 | 0.113 |  | -0.247 |
| C=CC(=O)Nc1cccc(Oc2nc(Nc3ccc(N4CCN(C)CC4)cc3)ncc2Cl)c1 |  | 0.418 | 0.125 |  | -0.271 | 0.164 | -0.662 | 0.152 | 0.124 | 0.166 | 0.333 |
| CN1CC[C@H](c2c(O)cc(O)c3c(=O)cc(-c4ccccc4Cl)oc23)[C@H](O)C1 [Flavopiridol hydrochloride] |  |  |  | -0.608 | -0.475 | 0.353 | -0.633 | -0.208 | 0.153 | 0.123 | 0.371 |
| C[C@@H](Oc1cc(-n2cnc3ccc(CN4CCN(C)CC4)cc32)sc1C(N)=O)c1ccccc1C(F)(F)F | -0.183 | 0.399 |  | 0.141 | 0.183 | 0.347 | -0.139 | 0.0494 | 0.141 | 0.0742 |  |
| O=C(NCCCNc1nc(Nc2cccc(NC(=O)N3CCCC3)c2)ncc1I)c1cccs1 | -0.261 | -0.0747 | 0.054 | -0.174 | 0.125 | -0.0537 | -0.0698 | -0.102 | -0.101 | 0.0689 | -0.0931 |
| Nc1ncnc2c1c(-c1cnc3[nH]ccc3c1)nn2C1CCCC1 | -0.463 | 0.646 | 0.116 |  | -0.374 | 0.183 | -0.379 | -0.111 | 0.0862 | 0.128 | 0.258 |
| C=CC(=O)Nc1ccc2ncnc(Nc3cccc(Br)c3)c2c1 |  |  |  |  | -0.268 | 0.234 | -0.724 |  |  |  | 0.467 |
| O=C(NOC[C@H](O)CO)c1ccc(F)c(F)c1Nc1ccc(I)cc1F | 0.136 | 0.142 | 0.094 | -0.18 | -0.265 | -0.129 | -0.452 | 0.303 | 0.0484 | 0.228 | 0.42 |
| COc1cc2ncnc(Nc3ccc(F)c(Cl)c3)c2cc1NC(=O)/C=C/CN1CCCCC1 | -0.392 | 0.516 | 0.0863 | -0.547 | -0.404 | 0.138 | -0.698 | -0.159 | 0.343 | 0.23 | 0.338 |
| Cc1ccc(C(=O)N(CCCN)[C@@H](c2oc3cc(Cl)ccc3c(=O)c2Cc2ccccc2)C(C)C)cc1 |  |  | 0.176 |  | -0.278 | 0.473 | -0.378 | -0.131 |  | 0.169 |  |
| CN(C)C/C=C/C(=O)Nc1cc2c(Nc3ccc(F)c(Cl)c3)ncnc2cc1O[C@H]1CCOC1 [Afatinib (BIBW2992)] | -0.37 |  | 0.191 |  | 0.229 | 0.0949 | -0.615 | 0.173 | 0.34 | 0.208 | 0.397 |
| CC(C)n1nc(-c2cc3cc(O)ccc3[nH]2)c2c(N)ncnc21 | -0.0564 | -0.222 | -0.0669 | 0.116 | 0.0578 | -0.329 | -0.108 | -0.0693 | 0.0845 | 0.195 | 0.186 |
| C=CC(=O)N1CCC[C@@H](n2nc(-c3ccc(Oc4ccccc4)cc3)c3c(N)ncnc32)C1 | -0.461 | 0.562 |  |  | -0.409 | 0.169 | -0.667 | -0.17 | 0.283 |  | 0.322 |
| COc1cccc2c1C(=O)c1c(O)c3c(c(O)c1C2=O)C[C@@](O)(C(C)=O)C[C@@H]3O[C@H]1C[C@H](N)[C@H](O)[C@H](C)O1 [Daunorubicin HCl (Daunomycin HCl)] |  |  |  |  | -0.245 |  | -0.431 | 0.068 | 0.915 | 0.693 |  |
| Cc1nc(NC(=O)N2CCC[C@H]2C(N)=O)sc1-c1ccnc(C(C)(C)C(F)(F)F)c1 [Alpelisib (BYL719)] | -0.308 | 0.0272 | -0.0493 | -0.0979 | 0.131 | -0.123 | 0.0754 | -0.0947 | 0.0988 | 0.0495 | -0.125 |
| CCN1CCN(Cc2ccc(-c3cc4c(N[C@H](C)c5ccccc5)ncnc4[nH]3)cc2)CC1 | -0.376 | 0.505 |  | -0.379 | -0.36 | 0.189 | -0.726 | 0.193 | 0.184 | 0.161 | 0.381 |
